ssDAF12 agonist: S. stercoralis DAF-12 nuclear receptor activators, primary screen, cell-based, luminescence, HEK293, GRIP1 co-expression, lit1-tk-luc; Nuclear hormone receptor DAF-12 (Strongyloides stercoralis); HEK293 ssDAF-12/GRIP1 lit1-tk-luc reporter; % of 3 µM dafachronic acid response; activation, % at 6.8 µM; 1% of 370,000 active; AID 652126, 2013;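 active means activation above the mean over all tested compounds plus 3 SD, cut at about 0.9% in these data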
DAX1 inh-1: DAX1 (NR0B1) inhibitors, primary screen, cell-based, HEK293, Gal4-DAX1, luciferase luminescence; Nuclear receptor subfamily 0 group B member 1 (Homo sapiens), P51843; HEK293 Gal4-DAX1 luciferase reporter; inhibition, % at 6.75 µM; 0.99% of 340,000 active; AID 504766, 2011;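 active means inhibition above the mean over all tested compounds plus 3 SD, cut at about 4.2% in these data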;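 further: inhibition shows as a rise in luminescence from relieved DAX1 repression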
Target sequence (P51843 207-470 limits assumed): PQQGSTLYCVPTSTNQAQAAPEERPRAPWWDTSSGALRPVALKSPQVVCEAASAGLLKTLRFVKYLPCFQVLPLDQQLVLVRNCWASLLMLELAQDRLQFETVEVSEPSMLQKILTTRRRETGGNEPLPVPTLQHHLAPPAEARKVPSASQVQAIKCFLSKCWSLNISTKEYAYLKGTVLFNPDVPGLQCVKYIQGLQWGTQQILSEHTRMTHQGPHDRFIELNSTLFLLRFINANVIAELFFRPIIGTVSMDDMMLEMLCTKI
hcDAF12 agonist: H. contortus DAF-12 nuclear receptor activators, primary screen, cell-based, luminescence, HEK293, lit1-tk-luc reporter | HEK293 hcDAF-12 lit1-tk-luc reporter; 0% DMSO, 100% Δ7-dafachronic acid | AID 652067, 2013 | 1.4% of 370,000 active | activation, % at 6.8 µM;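 active means activation above the mean of all tested compounds plus 3 SD, cut at about 5.5% in these data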
DAX1 inh-2: DAX1 (NR0B1) inhibitors on StAR promoter, primary screen, cell-based, luminescence, SF-1 (NR5A1), full-length DAX-1; HEK293T StAR-luciferase reporter, SF-1/DAX-1 repression relief; AID 652010, 2013; inhibition, % at 6.8 µM; 1.1% of 370,000 active;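 active means inhibition above the mean over all tested compounds plus 3 SD, cut at about 3.6% in these data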;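 further: higher inhibition means more luminescence from relief of DAX-1 repression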
hgDAF-12 ag: H. glycines DAF-12 receptor agonists, primary screen, cell-based, luminescence, HEK293, GAL4 fusion, UAS-luciferase; HEK293 GAL4-hgDAF12 UAS-luciferase reporter, agonist luminescence; normalized to butyrate control; activation, % at 6.8 µM; 1.8% of 370,000 active; AID 687014, 2013;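 active means activation above a cutoff set at the mean of all screened compounds plus 3 SD, cut at about 10% in these data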
Each line names hits and unclear results; the compound was inactive in the other large screens. A selection: hits, their analogues and other compounds. The true share with any hit is near 4.1%.

COc1ccc(S(=O)(=O)NC(C)C(=O)NCc2cccnc2)cc1OC (centres undefined)	DAX1 inh-1 4.5
O=C1NN(c2ccccc2)C(=O)/C1=C\c1coc2ccc(O)cc2c1=O	none
COc1ccccc1N1CCN(C(=O)c2oc3ccc(F)cc3c2C)CC1	none
Fc1ccc(-c2nnc(-c3ccc(F)cc3)o2)cc1	none
C/C(=N/Nc1ccccc1[N+](=O)[O-])c1ccc([N+](=O)[O-])cc1	hcDAF12 agonist 6.4
CCn1c2ccccc2c2cc(Nc3cc(C)nc4ncnn34)ccc21	DAX1 inh-2 3.6
O=C1CCCC/C1=C\Nc1ccc(Cl)cn1	DAX1 inh-1 4.3
CN(C)c1cccc(CNC(=O)c2ccc3sc([C@@H]4O[C@H](CO)[C@H](O)[C@H](O)[C@H]4O)nc3c2)c1	none (no result: DAX1 inh-1)
O=C/C(=C\Nc1ccccn1)c1nc2ccccc2o1	hcDAF12 agonist 5.8
Cc1ccc(C(=O)Oc2coc(CSc3ncccn3)cc2=O)cc1[N+](=O)[O-]	none (no result: DAX1 inh-1, DAX1 inh-2)
COc1cc(CNc2ncnc3c2ncn3[C@H]2CN(Cc3ccc(Cl)cc3)C[C@@H](CO)O2)cc(OC)c1OC	none (no result: DAX1 inh-1)
O=C(Nc1ccccc1C(=O)NCC1CC1)c1cccs1	none (no result: DAX1 inh-1)
CC(C)(C)NC(=O)NC(=O)COc1ccccc1C#N	DAX1 inh-1 5.1
O=C(CC(=O)c1ccccc1O)c1cccc(F)c1	none (no result: ssDAF12 agonist, hcDAF12 agonist, DAX1 inh-2, hgDAF-12 ag)
Nc1ccccc1-c1nnc(-c2ccccc2N)n1N	ssDAF12 agonist 2.0, hcDAF12 agonist 6.0
C/C(Cn1cnc([N+](=O)[O-])n1)=N\NC(=O)c1cccc(F)c1	hgDAF-12 ag 11
COc1ccc(CN2C(=O)C(CC(=O)NCc3ccco3)CC(C(=O)N3CCOCC3)=C2C)cc1 (centres undefined)	none
O=C(NCc1cccs1)c1cccc2c(-c3cccnc3)coc12	none (no result: DAX1 inh-1)
Cc1ccc(NC(=S)N(CCN(C)C)Cc2cc3cccc(C)c3[nH]c2=O)cc1	ssDAF12 agonist 1.7
Cc1ccc(N2CCN(c3ccc(NCc4nc5ccccc5n4C)cc3)CC2)cc1	none
Cc1ccc(SCCSc2nc(C)cc(=O)[nH]2)cc1	DAX1 inh-1 5.0
O=C(CN(Cc1ccccc1)C(=O)c1csnn1)NCc1ccc2c(c1)OCO2	hcDAF12 agonist 5.8
O=C(O)c1ccc(/C=C2\CCCc3c2nc2ccccc2c3C(=O)O)cc1	none
O=C1CCN(C(=O)CSc2ccc(Cl)cc2)N1	DAX1 inh-1 5.8
O=C(O)CCC(=O)Nc1nc2nccc(-c3ccccc3)n2n1	DAX1 inh-1 4.8
C/C(=N\NC(=O)COc1ccc(C)cc1C(C)C)c1ccc(-n2ccnc2)cc1	hgDAF-12 ag 11.1
Nc1c(C(=O)CSc2nnc(Cc3ccccc3)o2)c(=O)[nH]c(=O)n1C1CC1	none
Clc1nccc(NCc2ccccc2)n1	none
NS(=O)(=O)c1ccc(NC(=O)CN2C(=O)C3C4C=CC(C4)C3C2=O)cc1 (centres undefined)	DAX1 inh-1 5.5
O=C(Nc1cc2c(cc1Cl)OCCCO2)c1ccc(F)cc1	none
COc1ccc(C2C(C(=O)Nc3c(C)cccc3C)CCC(=O)N2c2ccc(OC)cc2)cc1 (centres undefined)	none (no result: DAX1 inh-1)
COc1ccc(OC)c(CN2C(=O)c3ccccc3C2c2nnnn2-c2ccc3c(c2)OCCO3)c1 (centres undefined)	none (no result: DAX1 inh-1)
Cc1ccc2nc3ccc(N4CCCC4)nn3c(=O)c2c1	none
CC(C)Oc1c(N2CCOCC2)c(=O)c1=O	none
Cc1ccc(NC2=CC(=O)CC(c3ccco3)C2)c(N)c1 (centres undefined)	ssDAF12 agonist 1.6, hgDAF-12 ag 10.6
Cc1ccc(C(=O)NNC(=O)c2cccc(C)c2)cc1	hgDAF-12 ag 11
CC(C)[C@H](NC(=O)OC(C)(C)C)c1cc(C(=O)NCCO)c(N)s1	none (no result: DAX1 inh-1)
CCOc1ccc(-c2cc(C(=O)NCc3ccccc3)[nH]n2)c(C)c1	none (no result: DAX1 inh-1)
COC(=O)C1=C(C)N(Cc2ccc(C(F)(F)F)cc2)C(=NCc2cc(OC)c(OC)c(OC)c2)NC1c1cccc(Cl)c1 (centres undefined)	none (no result: DAX1 inh-1)
COc1ccc2cc(-c3cccnc3)ncc2c1	hgDAF-12 ag 11.4
OCC1(CCOc2ccccc2)CCN(Cc2ccc3c(c2)OCCO3)CC1	DAX1 inh-1 4.8
O=C(C1CCCN(S(=O)(=O)c2ccccc2[N+](=O)[O-])C1)N1CCN(c2ccccc2)CC1 (centres undefined)	none
COc1ccc(CNc2ccccc2)cc1Br	none
O=C(Nc1ccc(Cl)c(Cl)c1)Nc1ccccc1O	none
COC(=O)[C@]12CCCCC=C1N(Cc1ccc3c(c1)OCO3)C(=O)[C@H](CC(=O)NCC1CCCCC1)C2	DAX1 inh-2 4.1 (no result: DAX1 inh-1)
COc1ccc(C(=O)c2c3ccc(OC)cc3[n+]([O-])n2Cc2ccc(C(N)=O)cc2)cc1	hcDAF12 agonist 6.3
Cc1cc(C(=O)O)c(C)o1	none (no result: DAX1 inh-1)
O=C1CC(=Nc2ccc([N+](=O)[O-])cc2)NN1c1c(Cl)cc(Cl)cc1Cl	none
COCCCNC(=S)NC(=O)c1ccc(C)cc1	hcDAF12 agonist 6.2, hgDAF-12 ag 13
O=C(COc1ccc(F)cc1Cl)Nc1cccc(S(=O)(=O)N2CCCCCC2)c1	none
Fc1ccc(NC(=S)Nc2cccc3ccccc23)cc1	hcDAF12 agonist 5.7
O=C(O)c1cccc2c1-c1ccccc1/C2=N\Nc1ccccc1	DAX1 inh-1 5.4
COc1ccc(C2Nc3ccccc3C(=O)N2c2ccccc2)cc1CN1CCOCC1 (centres undefined)	DAX1 inh-1 6.1
CCN(C(=O)Cn1c([N+](=O)[O-])cnc1C)c1ccccc1	ssDAF12 agonist 1.5
N#Cc1ccccc1OCC(=O)NC1CCCCCC1	hgDAF-12 ag 11
CCOc1ccccc1N1C(=O)CC(Sc2n[nH]c(-c3ccccc3)n2)C1=O (centres undefined)	DAX1 inh-1 4.8
O=C1CCNc2c(Cl)cc(Cl)cc21	DAX1 inh-1 5.0
O=S(=O)(NC1=NCCCCC1)c1cc(F)ccc1F	DAX1 inh-1 4.5
Oc1cccc(C2c3[nH]c4ccccc4c3CCN2Cc2ccc3c(c2)CCO3)c1 (centres undefined)	none

Assay outcomes deposited in PubChem by The Scripps Research Institute Molecular Screening Center.
